The results in this text go back to PubChem BioAssay (NCI).

Each structure is given as a SMILES string. Compounds without any hit were thinned out: in the full panel of roughly 83,000, 20% have a hit.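 Compound tested at a single concentration for 48 hours in 96-well plates; a percent growth value below 10 was scored as active.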 Active and inactive are the calls of the source.

The subject of this test is K-562 leukemia. Put plainly: NCI-60 one-dose screen, 48 h (100 = growth as untreated, 0 = no growth, -100 = all killed). Conditions: 10 µM unless noted.
On to `COc1ccc2ncccc2c1Cc1c(OC)ccc2ncccc12`, for which the growth is 21.5% (inactive).

Consider `COc1cc(C2CC(C3C(=O)N(C)C(=O)N(C)C3=O)=NN2c2cc(Cl)cc(Cl)c2)cc(OC)c1OC` (stereo not given), for which the growth is 88.4% (inactive).

Consider `Cc1sc2nc(NCc3ccccc3)[nH]c(=O)c2c1C`, for which the growth was 12.9% (inactive).

With `Cc1cc2c(cc1C)[n+](Cc1ccc3ccccc3n1)cn2Cc1ccc2ccccc2n1`, the growth is -0.971% (active).

`COc1cc(/C=C2\CN(S(=O)(=O)c3ccc(C)cc3)C/C(=C\c3cc(CN4CCOCC4)c(O)c(OC)c3)C2=O)cc(CN2CCOCC2)c1O`: the growth was 10.4% (inactive).

For the molecule `O=C1NCCc2c1noc2-c1ccccc1`, the growth was 108% (inactive).

As for `C[C@]12CCC(=O)C=C1CC[C@H]1[C@@H]3C[C@@H](O)[C@](O)(C(=O)CO)[C@@]3(C)C[C@H](O)[C@@]12F`, the growth was 110% (inactive).

As for `C/C(=C\CCc1ccsc1)CC/C=C(\C)CCCN1CCSCC1`, the growth is 61.9% (inactive).

Turning to `COC(=O)Nc1ccc2ccc3c(NC(=O)OC)ccc4ccc1c2c43` (tested in a mixture with another compound), the growth was 25% (inactive).

In the case of `O=C(Nc1nc2c(C(F)(F)F)cccc2s1)c1cc(Cl)ccc1O`, the growth is 5.1% (active).

In the case of `COc1cc(C2=NN(C=O)C(c3cccc(Nc4ccnc5cc(Cl)ccc45)c3)C2)cc(OC)c1OC` (stereo not given), the growth was 46.5% (inactive).

On to `COc1cccc(-c2nc(-c3ccc(N)cc3)co2)c1`, for which the growth is 84.5% (inactive).

Take `C[C@@H]1[C@H]2[C@H](C=C3[C@@H]4CC[C@H]5Cc6nc7c(nc6C[C@]5(C)[C@H]4C[C@@H](O)[C@@]32C)C[C@@H]2CC[C@H]3C4=C[C@@H]5O[C@@]6(CC[C@](C)(CO)O6)[C@@H](C)[C@@]5(O)[C@@]4(C)[C@H](O)C[C@@H]3[C@@]2(C)C7)O[C@]12CCC(C)(C)O2`: the growth is -7.07% (active).

As for `O=C(CNC(=O)c1cccc2ccccc12)Nc1ccccc1Oc1cccc(O)c1`, the growth was 9.03% [5 µM] (active).

With `CCN(CC)CCNCC(=O)Oc1ccc(/C=C/C(=O)CC(=O)/C=C/c2ccc(OC(=O)CNCCN(CC)CC)c(OC)c2)cc1OC`, the growth was -37.7% (active).

On to `COc1ccc(-c2cc(-c3nnc(SCC(=O)Nc4ccc(C(C)=O)cc4)n3-c3ccccc3)c3ccccc3n2)cc1OC`, for which the growth is 110% (inactive).

As to `COc1ccc2c(c1)[n+](=O)c(C(=O)/C=C/c1cc(OC)c(OC)c(OC)c1)c(C)n2[O-]`, the growth was 35.4% (inactive).

Consider `COc1ccc(-c2nc3sc4c(c3c(=O)[nH]2)CCCCCC4)cc1`, for which the growth is 17.8% (inactive).

In the case of `CC(=O)Nc1c(Cl)cc2c(c1Cl)Cc1cc([N+](=O)[O-])ccc1-2`, the growth is 80.4% (inactive).

Take `CCN(CC)CCCCCCCNc1c2ccc(Cl)cc2nc2ccc(OC)cc12`: the growth was -21.5% (active).

For the molecule `COc1cc(/C=C/c2cc(/C=C/c3ccc(O)c(OC)c3)n(C(=O)c3ccc(Cl)cc3)n2)ccc1O`, the growth was 2.24% (active).

As to `Cc1n(Cc2ccc3ccccc3c2)c2ccccc2[n+]1Cc1ccc2ccccc2c1`, the growth was -63.1% (active).

Regarding `CCn1cnc(C[C@H](NC(=O)[C@H](CCCCNC(=O)Nc2cc(C(F)(F)F)cc(C(F)(F)F)c2)NC(=O)Nc2cc(C(F)(F)F)cc(C(F)(F)F)c2)C(=O)OC)c1`, the growth is -80.2% [100 µM] (active).

As to `O=C(Nc1cccc(-n2cc(-c3ccncc3)c(-c3cc(O)cc(Cl)c3)n2)c1)Nc1ccc(Cl)c(Cl)c1`, the growth was 1.06% (active).

`Oc1ccc(/C=N/Nc2nc3ccccc3s2)c(O)c1`: the growth was 30% (inactive).

With `Cc1csc(C#Cc2cncc(O)c2)n1`, the growth is 127% (inactive).

On to `COc1cc(/C=C/C(=O)CC(=O)/C=C/c2ccc(OC(=O)CCNC34CC5CC(CC(C5)C3)C4)c(OC)c2)ccc1OC(=O)CCNC12CC3CC(CC(C3)C1)C2`, for which the growth was 7.62% (active).

As to `N/C(=N\C(N)=N\c1nc2ccccc2s1)c1ccnc(Cl)c1`, the growth is 8.95% (active).

Take `COc1ccc(NS(=O)(=O)N2CCCCC2)cc1`: the growth is 93.8% (inactive).

For `C=C1CCC2C(C)(COC(=O)CC)C(OC(=O)CC)CCC2(C)C1C/C=C1/C(=O)OCC1OC(=O)CC` (stereo not given), the growth is 2.81% (active).

Consider `Cc1[nH]ccc2cc3nc4ccccc4c3cc12`, for which the growth was 12.1% (inactive).

Regarding `CC(C)=CCCC(C)c1ccc(C)c2c1OCN(CC1CCNCC1)C2` (stereo not given), the growth is 0.575% (active).

With `COc1ccc2c(c1)sc1nc(-c3ccc(N(C)C)cc3)cn12`, the growth is 80% (inactive).

On to `COc1cc(/C=C/C(=O)C(C(=O)/C=C/c2ccc(OC(=O)CCNc3nnc(C)s3)c(OC)c2)C(=O)CCNc2nnc(C)s2)ccc1OC(=O)CCNc1nnc(C)s1`, for which the growth was -11.8% (active).

Consider `O=C(O)c1ccc2cccnc2c1O`, for which the growth is 11.1% (inactive).

In the case of `CC[C@@H](c1ccc(O)c(O)c1)[C@@H](CC)c1ccc(O)c(O)c1`, the growth was 31.8% (inactive).

Consider `Cc1ccc(NC(=O)c2sc3nc4c(cc3c2N)C(=O)CCC4)cc1`, for which the growth was 53.1% (inactive).

`CCOC(=O)/C=C1/SC(=Nc2ccc(C#N)cc2)N(Cc2ccco2)C1=O`: the growth was 8.76% (active).

In the case of `COP(=O)(OC)C(c1ccc(O)cc1)(c1ccc(O)cc1)c1ccc(O)cc1`, the growth is 90.6% (inactive).

With `COc1ccccc1-n1c(-c2ccc(O)cc2C)cn2c3c(=O)[nH]c(=O)n(C)c3nc12`, the growth is 98.9% (inactive).
